High-throughput results as filed in PubChem.
KLF5 inh – kruppel-like factor 5 inhibition; DLD-1 KLF5 promoter-luciferase reporter, luminescence; inhibition, % at 5 µM; hit rate 0.23% among 290,000; AID 1700;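 active means inhibition above a per-plate limit of that plate's mean compound inhibition plus 3 SD, cut at about 60% in these data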;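 further: higher means less KLF5 promoter-driven luciferase light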
aSyn 5UTR inh – MLPCN primary screen, SNCA 5' untranslated region; inhibition, % (tested at 7.5 µM); hit rate 0.82% among 300,000; alpha-synuclein 5'UTR reporter, inhibitor activity; AID 1813; in the data active means inhibition above about 60%;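 further: H4 neuroglioblastoma cells stably carrying SNCA 5'UTR luciferase fusion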
BaF3 tox – counter-screen for JAK2V617F inhibitors: parental Ba/F3 viability inhibitors; CellTiter-Glo ATP luminescence; inhibition, % at 5.6 µM; hit rate 1.1% among 220,000;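 active means inhibition above a per-campaign cutoff, the mean inhibition of all tested compounds plus 3 SD, cut at about 27% in these data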
IEC-6 tox-1 – kills IEC-6 intestinal cells in KLF5 counter-screen; hit rate 0.78% among 290,000; inhibition, % at 5 µM; AID 1825; IEC-6 cytotoxicity, luminescence viability
APP transl inh – APP translation inhibition | inhibition, % at 2 µM | SH-SY5Y APP 5'UTR-luciferase reporter, luminescence | hit rate 0.82% among 190,000;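 active means inhibition above a set limit, derived from the sample mean plus 3 SD, cut at about 45% in these data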
Ba/F3 V617F tox – lowers viability of Ba/F3 cells expressing EpoR and JAK2V617F; ATP luminescence; inhibition, % at 5.6 µM; hit rate 1.1% among 220,000; AID 1446;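 active means inhibition above the campaign mean plus 3 SD over all tested compounds, cut at about 24% in these data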;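 further: cytokine-independent growth of Ba/F3 cells driven by EpoR plus mutant JAK2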
KLF5 confirm – KLF5 inhibition, confirmation assay | DLD-1 KLF5 promoter firefly luciferase reporter, luminescence | inhibition, % at 4 µM | hit rate 79% among 610 | AID 1834 | shares compounds with KLF5 inh;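 active means inhibition above a set limit taken from the earlier primary screen, cut at about 63% in these data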
IEC-6 tox-2 – counter-screen for KLF5 inhibitors: cytotoxicity in rat IEC-6 cells | shares compounds with KLF5 inh | IEC-6 rat intestinal cells, viability luminescence | inhibition, % at 4 µM | hit rate 56% among 610; in the data active means inhibition above about 23%;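 further: cells exposed to compounds for 48 hours before viability read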
IEC-6 cytotox cf – IEC-6 cytotoxicity, confirmation assay; hit rate 63% among 1,900; AID 1907; inhibition, % at 5 µM; IEC-6 rat intestinal epithelial viability, luminescence; shares compounds with IEC-6 tox-1
Each line names hits and unclear results; the compound was inactive in the other large screens (follow-up assays come after a bar, where shown). This is a sample that favours compounds with a hit; in the whole collection about 2.2% have one here. Unless noted, no stated cut-off is given here; in the data, active means inhibition above about 22%; inactive means the rest.

O=Cc1ccc(O)c2ncccc12	KLF5 inh 82, aSyn 5UTR inh 63, BaF3 tox 53, IEC-6 tox-1 100 (no result: APP transl inh) | KLF5 confirm inactive | IEC-6 tox-2 29
CC(=O)Nc1nc(C)c(CCC2OCCO2)c(=O)[nH]1	none (no result: APP transl inh)
COc1cc(SC)ccc1C(=O)Nc1nc2ccccc2[nH]1	KLF5 inh 100, aSyn 5UTR inh 131, IEC-6 tox-1 77 (no result: BaF3 tox, APP transl inh, Ba/F3 V617F tox) | KLF5 confirm 98 | IEC-6 tox-2 44 | IEC-6 cytotox cf 59
CC(=O)Nc1ccc(NC(=O)CSc2nnnn2-c2ccc(F)cc2)cc1	none (no result: BaF3 tox, APP transl inh, Ba/F3 V617F tox)
CC(=O)NC1CCCc2c1cnn2-c1ccc(C(C)(C)C)cc1 (stereo unspecified)	none (no result: BaF3 tox, APP transl inh, Ba/F3 V617F tox)
Cc1nc(C)c(C(=O)Nc2cccc(F)c2)s1	none (no result: BaF3 tox, APP transl inh, Ba/F3 V617F tox)
Nc1nc(N)c2c(n1)CCCC2	none (no result: APP transl inh)
Cc1ccc(-c2nc3cnccn3c2Nc2ccccc2)o1	none (no result: KLF5 inh, BaF3 tox, IEC-6 tox-1, Ba/F3 V617F tox)
COc1cccc(NC(=O)Nc2cccc(C(=O)O)c2)c1	KLF5 inh 76, APP transl inh 51 | KLF5 confirm 65 | IEC-6 tox-2 inactive
CC(C)(C)c1cn(-c2ccc(Cl)cc2)c(=S)[nH]1	none
Cc1cccc(N2CCN(C(=O)c3ccc(CS(=O)(=O)c4ccccc4C)o3)CC2C)c1 (stereo unspecified)	KLF5 inh 89, aSyn 5UTR inh 97, BaF3 tox 77, IEC-6 tox-1 76, APP transl inh 96, Ba/F3 V617F tox 75 | KLF5 confirm 75 | IEC-6 tox-2 53 | IEC-6 cytotox cf 48
Cc1ccccc1-c1cc2c(nn1)-c1ccccc1C2=O	KLF5 inh 102, BaF3 tox 88, IEC-6 tox-1 102, Ba/F3 V617F tox 91 | KLF5 confirm inactive | IEC-6 tox-2 inactive | IEC-6 cytotox cf 41
O=C(N/N=C/c1cc(Br)ccc1OC(=O)c1ccc(Br)cc1)c1ccncc1	KLF5 inh 78, IEC-6 tox-1 97 (no result: BaF3 tox, APP transl inh, Ba/F3 V617F tox) | KLF5 confirm 90 | IEC-6 tox-2 inactive | IEC-6 cytotox cf 24
Cc1ccc(-c2nc(-c3ccccn3)no2)cc1	KLF5 inh 88, aSyn 5UTR inh 99 | KLF5 confirm 100 | IEC-6 tox-2 42
CCOc1ccc2c(c1)C(C)=CC(C)(C)N2S(=O)(=O)c1ccc(C)cc1	KLF5 inh 68, aSyn 5UTR inh 103, BaF3 tox 77, IEC-6 tox-1 90, APP transl inh 95, Ba/F3 V617F tox 79 | KLF5 confirm 91 | IEC-6 tox-2 55 | IEC-6 cytotox cf 59
O=C(Nc1nnc(-c2ccc(F)cc2)o1)c1cccc([N+](=O)[O-])c1	KLF5 inh 72, IEC-6 tox-1 98 | KLF5 confirm inactive | IEC-6 tox-2 inactive
Cc1ccccc1OCCc1c(C)[nH]c(=S)[nH]c1=O	KLF5 inh 81.7, BaF3 tox 75.2, IEC-6 tox-1 84.2, APP transl inh 92.0, Ba/F3 V617F tox 72.5 | KLF5 confirm 78.4 | IEC-6 tox-2 54.9 | IEC-6 cytotox cf 56.3
Cc1ccc(C(=O)N/N=C/c2c(O)ccc3ccccc23)cn1	KLF5 inh 93.9, aSyn 5UTR inh 62.5, IEC-6 tox-1 38.7 (no result: BaF3 tox, APP transl inh, Ba/F3 V617F tox) | KLF5 confirm 84.9 | IEC-6 tox-2 inactive | IEC-6 cytotox cf 32.7
CC(NS(=O)(=O)c1ccc2c(c1)C(=O)c1cc(S(=O)(=O)NC(C)C(=O)O)ccc1-2)C(=O)O (stereo unspecified)	none (no result: BaF3 tox, APP transl inh, Ba/F3 V617F tox)
Cc1cc(C)c(NC(=O)COC(=O)c2ccc([N+](=O)[O-])s2)c(C)c1	none
O=C(COc1ccc([N+](=O)[O-])cc1)Nc1ccc2c(c1)nc1n2CCOC1	none (no result: BaF3 tox, APP transl inh, Ba/F3 V617F tox)
O=C(COc1ccccc1-c1ccccc1)NNC(=O)NC1CCCCC1	none
O=C1N(c2ccccc2)C[C@@H]2C[C@@H](c3cccs3)N3CCC[C@@]123	none
CC(C)(C)c1ccc(C(=O)O/N=C(\N)c2ccccc2)cc1	KLF5 inh 71 (no result: BaF3 tox, APP transl inh, Ba/F3 V617F tox) | KLF5 confirm 66 | IEC-6 tox-2 inactive
CC1CC(=O)NN=C1c1ccc(N(C)C)c([N+](=O)[O-])c1 (stereo unspecified)	none
Oc1[nH]c2ccccc2c1N=NC(=S)N1CCOCC1	KLF5 inh 68, BaF3 tox 59, IEC-6 tox-1 48, Ba/F3 V617F tox 54 (no result: APP transl inh) | KLF5 confirm 89 | IEC-6 tox-2 48
CC(C)CCNC(=O)C(CC(C)C)N(Cc1ccc2c(c1)OCO2)C(=O)c1snc(C(N)=O)c1N (stereo unspecified)	none
Nc1nc(NCC(=O)O)nc(NC2CCCCC2)c1[N+](=O)[O-]	none (no result: BaF3 tox, APP transl inh, Ba/F3 V617F tox)
O=C(N/N=C\c1c(O)ccc2ccccc12)c1cncc(Br)c1	KLF5 inh 69.6, aSyn 5UTR inh 62.5, IEC-6 tox-1 95.3 (no result: BaF3 tox, APP transl inh, Ba/F3 V617F tox) | KLF5 confirm 85.5 | IEC-6 tox-2 56.0 | IEC-6 cytotox cf 65.2
Cc1cccc(OCCCC(=O)N2CCCc3ccccc32)c1C	none
COc1cc(/C=N/O)ccc1OCc1ccc(C(=O)O)cc1	KLF5 inh 84, aSyn 5UTR inh 116, APP transl inh 82 | KLF5 confirm 95 | IEC-6 tox-2 inactive
O=C(Nc1nc2cc3c(cc2s1)OCCO3)C1=COCCO1	KLF5 inh 96, aSyn 5UTR inh 99 (no result: APP transl inh) | KLF5 confirm 92 | IEC-6 tox-2 inactive
Cc1c(C(=O)N(C)c2ccc(Cl)cc2)cnn1-c1ccccc1	none (no result: BaF3 tox, APP transl inh, Ba/F3 V617F tox)
COc1cc(C(=O)N/N=C(\C)Cc2ccccc2)cc(OC)c1OC	KLF5 inh 76, BaF3 tox 80, IEC-6 tox-1 84, APP transl inh 94, Ba/F3 V617F tox 86 | KLF5 confirm inactive | IEC-6 tox-2 inactive
Cc1nc2ccc([N+](=O)[O-])cc2nc1C	none
CC(=O)c1cccc(Nc2c3c(nc4ccccc24)CCC3)c1	KLF5 inh 65, aSyn 5UTR inh 75, IEC-6 tox-1 75 (no result: BaF3 tox, APP transl inh, Ba/F3 V617F tox) | KLF5 confirm 102 | IEC-6 tox-2 51 | IEC-6 cytotox cf 51
COc1cccc(/C=N/NC(=O)c2c(C)nc3ccc(Cl)cn23)c1O	KLF5 inh 93, IEC-6 tox-1 83 (no result: BaF3 tox, APP transl inh, Ba/F3 V617F tox) | KLF5 confirm 88 | IEC-6 tox-2 63 | IEC-6 cytotox cf 47
